The whole screen tested about 310,000 compounds, of which about 18,000 (5.8%) were called active. Inconclusive results (about 22%) are left out. Calls come from the whole dose curve; as a rule, active = well fitted inhibition curve with a large enough effect; inconclusive = small, poorly fitted or top-dose-only effect, or another doubt; inactive = no such curve, though single readings can be large or run the other way. The sample as a whole holds a higher share of actives than the screen did.
Assay: Primary qHTS for delayed death inhibitors of the malarial parasite plastid, 48 hour incubation
Details: P. falciparum luciferase growth in erythrocytes; series mostly up to 28.7 µM; activity change, negative = inhibition: at the top concentration
In short: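 Luminescence readout; reporter = integrated firefly luciferase in P. falciparum. RBC culture at 2% hematocrit, 0.1% parasitemia final, 37 C/5% CO2; decreased signal taken as growth inhibition.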
% is set by controls: 0 for no effect and ±100 for the full control effect; potency is the fitted concentration of half-maximal effect.

Question: With `COCCNC(=S)N(Cc1cccnc1)Cc1ccc(OC)c(OC)c1` as the compound, how does the “activity change, negative = inhibition” value read?
Answer: Its value is -3.14% (inactive).

Question: With `Cc1ccc(NC(=O)NNC(=O)c2sccc2-n2cccc2)cc1` as the compound, how does the “activity change, negative = inhibition” value read?
Answer: The value was 3.25% (inactive).

Question: Which “activity change, negative = inhibition” value does the source give for `CN(C(=O)COc1ccccc1)c1nnc(-c2ccncc2)s1` here?
Answer: The value was 10.5% (inactive).

Question: For `CCN(CC(=O)Nc1cc(Cl)ccc1C)C(=O)CN1C(=O)NC2(CCCC2)C1=O`, which “activity change, negative = inhibition” value is on record?
Answer: Its value is 12.9% (inactive).

Question: For `O=C(C1CC(=O)N(c2ccc(F)cc2)C1)N1CCN(c2ccccc2)CC1` (configuration not stated), which “activity change, negative = inhibition” value is on record?
Answer: Its value is 38.4% (inactive).

Question: With `O=C(COC(=O)c1cccc(Cl)c1)NC1CCCCCCC1` as the compound, how does the “activity change, negative = inhibition” value read?
Answer: Its value is -11.6% (inactive).

Question: With `O=CN1CCN(C(=O)c2ccc(Br)o2)CC1` as the compound, how does the “activity change, negative = inhibition” value read?
Answer: The value was 4.43% (inactive).

Question: For `S=C(Nc1ccc(Br)cc1)NC1CCN(Cc2ccccc2)CC1`, which Potency is on record?
Answer: Its Potency is 11.7 µM (active).

Question: With `CCOC(=O)c1c(C)[nH]c(C)c1S(=O)(=O)NCCCc1ccco1` as the compound, how does the “activity change, negative = inhibition” value read?
Answer: The value was -0.529% (inactive).

Question: For `COCCn1c(SCC(=O)Nc2ccccc2F)nc2c(c1=O)SCC2`, which “activity change, negative = inhibition” value is on record?
Answer: The value was -12.9% (inactive).

Question: Which “activity change, negative = inhibition” value does the source give for `O=C(Nc1nnc(S(=O)(=O)N2CCOCC2)s1)c1cccc(Br)c1` here?
Answer: Its value is -13.8% (inactive).

Question: Which Potency does the source give for `COc1cc(NS(=O)(=O)c2ccc3ccccc3c2)c2ncccc2c1` here?
Answer: The Potency was 4.15 µM (active).

Question: With `CCCc1nc2ccccc2c(=O)n1/N=C/c1ccc(O)c(O)c1` as the compound, how does the “activity change, negative = inhibition” value read?
Answer: The value was 0% (inactive).

Question: For `Nc1cc(=O)nc(SCc2ccccc2)n1Cc1ccco1`, which “activity change, negative = inhibition” value is on record?
Answer: The value was -0.468% (inactive).

Question: Which “activity change, negative = inhibition” value does the source give for `COc1ccc(C(CNC(=O)c2ccc(S(=O)(=O)Nc3ccccc3F)cc2)N(C)C)cc1` (configuration not stated) here?
Answer: Its value is 21.9% (inactive).

Question: With `Cc1cccc(C)c1NC(=O)CSc1nnc(-c2ccccc2)n1Cc1ccc2c(c1)OCO2` as the compound, how does the “activity change, negative = inhibition” value read?
Answer: Its value is -15.3% (inactive).

Question: With `O=C(C1CCN(Cc2ccc(Cl)cc2)CC1)N1CCN(Cc2ccc3c(c2)OCO3)CC1` as the compound, how does the “activity change, negative = inhibition” value read?
Answer: The value was -25.3% (inactive).

Question: Which “activity change, negative = inhibition” value does the source give for `CCc1ccc(N2CC(C(=O)N3CCCCCC3)CC2=O)cc1` (configuration not stated) here?
Answer: The value was 15.9% (inactive).

Question: With `O=C(Nc1ccccc1)N(Cc1cccnc1)Cc1ccco1` as the compound, how does the “activity change, negative = inhibition” value read?
Answer: The value was -0.883% (inactive).

Question: For `COc1cc(NC(=O)c2cc([N+](=O)[O-])ccc2Br)ccc1NC(=O)c1ccco1`, which “activity change, negative = inhibition” value is on record?
Answer: The value was 12.6% (inactive).

Question: For `C/C(=N\Nc1nncc2ccccc12)c1ccc(Cl)c([N+](=O)[O-])c1`, which “activity change, negative = inhibition” value is on record?
Answer: Its value is 50.4% (inactive).

Question: With `COc1ccccc1CNC(=O)c1ccc(N(C)S(=O)(=O)c2ccc(C)cc2)cc1` as the compound, how does the “activity change, negative = inhibition” value read?
Answer: The value was -22.8% (inactive).

Question: For `Cc1ccnc(N2C(=O)c3ccc([N+](=O)[O-])cc3C2=O)c1`, which “activity change, negative = inhibition” value is on record?
Answer: The value was -3.81% (inactive).

Question: Which “activity change, negative = inhibition” value does the source give for `COc1ccccc1N1CCN(C(=O)c2ccc(NC3=NC4CS(=O)(=O)CC4S3)cc2)CC1` (configuration not stated) here?
Answer: Its value is 14.2% (inactive).

Question: With `COc1ccc(NC(=O)c2cc(-c3cc(OC)c(OC)c(OC)c3)nc3ccccc23)c(OC)c1` as the compound, how does the Potency read?
Answer: Its Potency is 5.22 µM (active).

Question: For `Cc1ccc(NC(=O)CSc2nc(=O)n(CCN(C)C)c3c2CCCC3)c(C)c1`, which “activity change, negative = inhibition” value is on record?
Answer: Its value is 1.01% (inactive).

Question: Which “activity change, negative = inhibition” value does the source give for `CCc1ccc(/C=N/NC(=O)c2nnn(-c3nonc3N)c2CN2CCc3ccccc32)cc1` here?
Answer: Its value is -24.2% (inactive).

Question: For `COc1ccc2cc(C(=O)O)n(CC(=O)c3ccccc3)c2c1`, which “activity change, negative = inhibition” value is on record?
Answer: Its value is 18.2% (inactive).

Question: With `Cc1nnc(N/N=C/C2CC=CCC2)[nH]c1=O` (configuration not stated) as the compound, how does the “activity change, negative = inhibition” value read?
Answer: Its value is 1.81% (inactive).

Question: Which Potency does the source give for `Cc1ccc2c(CN3CCN(S(=O)(=O)c4ccccc4C(F)(F)F)CC3)cc(=O)oc2c1` here?
Answer: The Potency was 11.7 µM (active).

Question: For `O=C(CCNS(=O)(=O)c1cccs1)N1CCN(c2ccc(F)cc2)CC1`, which “activity change, negative = inhibition” value is on record?
Answer: Its value is 2.81% (inactive).

Question: For `CC(=O)Nc1ccc(S(=O)(=O)N2CCN(CCCOc3cc(C)ccc3C)CC2)cc1`, which Potency is on record?
Answer: Its Potency is 7.38 µM (active).

Question: Which “activity change, negative = inhibition” value does the source give for `O=S(=O)(c1ccccc1)N1CCC(c2ccccc2)CC1` here?
Answer: Its value is -4.53% (inactive).

Question: For `CS(=O)(=O)N(CC(=O)N1CCOCC1)c1cccc(Cl)c1Cl`, which “activity change, negative = inhibition” value is on record?
Answer: Its value is 0.916% (inactive).

Question: Which “activity change, negative = inhibition” value does the source give for `COc1ccc(CC(=O)Nc2ccc3c(c2)CCC3)cc1S(=O)(=O)N1CCOCC1` here?
Answer: The value was -21.2% (inactive).

Question: With `CCc1cc2c(=O)c(-c3ccc(F)cc3)c(C(F)(F)F)oc2cc1OCC(=O)O` as the compound, how does the “activity change, negative = inhibition” value read?
Answer: The value was -22.9% (inactive).

Question: Which “activity change, negative = inhibition” value does the source give for `CC(C)CNS(=O)(=O)c1ccc(CCC(=O)NCc2ccc(Cl)cc2)cc1` here?
Answer: Its value is -15.5% (inactive).

Question: With `Cc1ccc(C)c(OCc2cc(C(=O)N3CCN(c4cnccn4)CC3)no2)c1` as the compound, how does the “activity change, negative = inhibition” value read?
Answer: Its value is -12.7% (inactive).

Question: Which “activity change, negative = inhibition” value does the source give for `Nc1nnc(SCC(=O)NCC(=O)Nc2ccc(F)c(F)c2F)s1` here?
Answer: Its value is 5.81% (inactive).

Question: With `O=C(CSc1nc(=O)n2ccccc2n1)Nc1ccc2c(c1)OCCO2` as the compound, how does the “activity change, negative = inhibition” value read?
Answer: Its value is 38.7% (inactive).

Question: For `COCCn1c(Cc2cccn2C)nnc1SCC(=O)Nc1nccs1`, which “activity change, negative = inhibition” value is on record?
Answer: Its value is -4.4% (inactive).

Question: For `CC1c2nc3ccccc3n2C(CC(=O)NCCCN2CCOCC2)C(=O)N1Cc1ccccc1` (configuration not stated), which “activity change, negative = inhibition” value is on record?
Answer: Its value is 20.1% (inactive).

Question: For `COc1ccccc1NC(=O)CSc1nnc(Cc2cccn2C)n1-c1ccc(F)cc1`, which Potency is on record?
Answer: Its Potency is 10.4 µM (active).

Question: For `O=C(Nc1ccc(F)cc1)C1CCCN(S(=O)(=O)c2ccc(-n3cnnn3)cc2)C1` (configuration not stated), which “activity change, negative = inhibition” value is on record?
Answer: Its value is 1.34% (inactive).

Question: For `Cc1sc2ncnc(Sc3nc4ccccc4s3)c2c1C`, which Potency is on record?
Answer: The Potency was 1.85 µM (active).

Question: With `Cc1ccc(-c2csc3nnc(SCC(=O)NCc4ccco4)n23)cc1` as the compound, how does the Potency read?
Answer: Its Potency is 9.28 µM (active).

Question: With `COCCCNC(=O)Cc1ccc(-n2c(C)nc3cccnc32)cc1` as the compound, how does the “activity change, negative = inhibition” value read?
Answer: The value was 5.36% (inactive).

Question: Which “activity change, negative = inhibition” value does the source give for `CN(C)CCCN1C(=O)CSC1c1ccc([N+](=O)[O-])cc1` (configuration not stated) here?
Answer: Its value is -1.3% (inactive).

Question: For `CC(C)c1ccc(N2CCN(C(=O)c3ccccc3NC(=O)/C=C(\C(=O)O)c3ccccc3)CC2)cc1`, which Potency is on record?
Answer: Its Potency is 13.1 µM (active).

Question: With `S=c1[nH]cc(-c2ccc(Cl)cc2)n1-c1ccccc1` as the compound, how does the Potency read?
Answer: The Potency was 1.85 µM (active).

Question: With `COC(=O)c1ccc(CSc2nc3ccccc3c(=O)n2-c2cccc(OC)c2)o1` as the compound, how does the Potency read?
Answer: Its Potency is 13.1 µM (active).

Question: With `C/C(=N\N=C(N)N)c1ccc(Cl)cc1` as the compound, how does the Potency read?
Answer: Its Potency is 6.57 µM (active).

Reference: PubChem BioAssay AID504832 (National Center for Advancing Translational Sciences (NCATS), 2011)
